Results taken from PubChem BioAssay (NCI).
Compounds without any hit were thinned out: in the full panel of roughly 83,000, 20% have a hit.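 Growth was measured after 48 h exposure to one concentration of compound in 96-well plates. Values under 10 count as active.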 Activity calls are given as the source filed them.

How the values were obtained:
Experiment in all cases: NCI-60 one-dose screen, 48 h (100 = growth as untreated, 0 = no growth, -100 = all killed)
DU-145 prostate = conditions: 10 µM unless noted
K-562 leukemia = conditions: 10 µM unless noted
MALME-3M melanoma = conditions: 10 µM unless noted
MDA-MB-231 breast = conditions: 10 µM unless noted
RXF 393 renal = conditions: 10 µM unless noted
SF-268 CNS = conditions: 10 µM unless noted
SF-295 CNS = conditions: 10 µM unless noted
SF-539 CNS = conditions: 10 µM unless noted
UACC-257 melanoma = conditions: 10 µM unless noted
M14 melanoma = conditions: 10 µM unless noted
HCT-15 colon = conditions: 10 µM unless noted
HT29 colon = conditions: 10 µM unless noted
SNB-75 CNS = conditions: 10 µM unless noted
SNB-19 CNS = conditions: 10 µM unless noted
U251 CNS = conditions: 10 µM unless noted
PC-3 prostate = conditions: 10 µM unless noted
SK-MEL-5 melanoma = conditions: 10 µM unless noted
UACC-62 melanoma = conditions: 10 µM unless noted
SK-MEL-28 melanoma = conditions: 10 µM unless noted
LOX IMVI melanoma = conditions: 10 µM

Measured: growth

Nc1c(O)c(S(=O)(=O)O)c(O)c2c1C(=O)c1ccccc1C2=O
inactive: DU-145 prostate 21.4% | K-562 leukemia 22.1% | MDA-MB-231 breast 42.3% | RXF 393 renal 75.3% | SF-268 CNS 45.9% | SF-295 CNS 12.8% | SF-539 CNS 61.6% | M14 melanoma 35% | HCT-15 colon 15.9% | HT29 colon 14% | SNB-75 CNS 24.7% | SNB-19 CNS 26.2% | U251 CNS 20.2% | PC-3 prostate 23.8% | UACC-62 melanoma 34.6% | SK-MEL-28 melanoma 42.5%
active: MALME-3M melanoma -0.703% | UACC-257 melanoma 1.57% | SK-MEL-5 melanoma 5.72%

CC(=O)Oc1c(Cl)cccc1-c1ccccc1
inactive: DU-145 prostate 104% | K-562 leukemia 101% | MALME-3M melanoma 111% | MDA-MB-231 breast 98.4% | RXF 393 renal 110% | SF-268 CNS 95.1% | SF-295 CNS 103% | SF-539 CNS 104% | UACC-257 melanoma 87.6% | M14 melanoma 108% | HCT-15 colon 108% | HT29 colon 98.1% | SNB-75 CNS 103% | SNB-19 CNS 98.9% | U251 CNS 90% | PC-3 prostate 89.5% | SK-MEL-5 melanoma 101% | LOX IMVI melanoma 103% | SK-MEL-28 melanoma 112%

O=C(Nc1c(Cl)cc(Cl)cc1Cl)ON=C1CCCCC1
inactive: DU-145 prostate 94.9% | K-562 leukemia 105% | MALME-3M melanoma 101% | MDA-MB-231 breast 101% | RXF 393 renal 116% | SF-268 CNS 91.7% | SF-295 CNS 102% | SF-539 CNS 97.4% | UACC-257 melanoma 102% | M14 melanoma 111% | HCT-15 colon 102% | HT29 colon 104% | SNB-75 CNS 94.4% | SNB-19 CNS 108% | U251 CNS 104% | PC-3 prostate 114% | SK-MEL-5 melanoma 101% | UACC-62 melanoma 98.7% | SK-MEL-28 melanoma 106%

O=S(=O)(O)C(C(I)I)S(=O)(=O)O
inactive: DU-145 prostate 106% | K-562 leukemia 105% | MALME-3M melanoma 107% | MDA-MB-231 breast 126% | RXF 393 renal 104% | SF-268 CNS 100% | SF-295 CNS 113% | SF-539 CNS 99.8% | UACC-257 melanoma 102% | M14 melanoma 109% | HCT-15 colon 110% | HT29 colon 118% | SNB-75 CNS 98.3% | SNB-19 CNS 113% | U251 CNS 96.3% | PC-3 prostate 95.7% | UACC-62 melanoma 110% | LOX IMVI melanoma 101% | SK-MEL-28 melanoma 114%

N#Cc1ccc(OC(=O)Nc2cc(Cl)cc(Cl)c2)cc1
active: K-562 leukemia 6.66% [100 µM] | MALME-3M melanoma -32.5% [100 µM] | MDA-MB-231 breast -52.8% [100 µM] | SF-295 CNS -23.1% [100 µM] | SF-539 CNS -4.48% [100 µM] | UACC-257 melanoma -20.1% [100 µM] | M14 melanoma -25.3% [100 µM] | HCT-15 colon 3.2% [100 µM] | HT29 colon 2.78% [100 µM] | SNB-75 CNS -9.78% [100 µM] | U251 CNS 4.68% [100 µM] | PC-3 prostate -9.43% [100 µM] | SK-MEL-5 melanoma -94.3% [100 µM] | UACC-62 melanoma -33.1% [100 µM] | SK-MEL-28 melanoma 5.58% [100 µM]
inactive: DU-145 prostate 18.9% [100 µM] | RXF 393 renal 10.3% [100 µM] | SF-268 CNS 12.5% [100 µM] | SNB-19 CNS 15.4% [100 µM]

C/C(=N\Nc1ccc([N+](=O)[O-])cc1[N+](=O)[O-])c1ccc(Br)cc1
inactive: DU-145 prostate 103% | K-562 leukemia 98.7% | MALME-3M melanoma 107% | MDA-MB-231 breast 91.5% | RXF 393 renal 106% | SF-268 CNS 97.2% | SF-295 CNS 94.4% | SF-539 CNS 106% | UACC-257 melanoma 87.9% | M14 melanoma 106% | HCT-15 colon 97.5% | HT29 colon 92.2% | SNB-75 CNS 104% | SNB-19 CNS 97.8% | U251 CNS 92.2% | PC-3 prostate 91.2% | SK-MEL-5 melanoma 100% | LOX IMVI melanoma 95.8% | SK-MEL-28 melanoma 107%

Nc1cc(F)ccc1[N+](=O)[O-]
inactive: DU-145 prostate 117% | K-562 leukemia 114% | MALME-3M melanoma 108% | MDA-MB-231 breast 105% | RXF 393 renal 94.3% | SF-268 CNS 111% | SF-295 CNS 108% | SF-539 CNS 101% | UACC-257 melanoma 118% | M14 melanoma 94.4% | HCT-15 colon 102% | HT29 colon 109% | SNB-75 CNS 85.9% | SNB-19 CNS 102% | U251 CNS 106% | PC-3 prostate 87.5% | UACC-62 melanoma 101% | LOX IMVI melanoma 100% | SK-MEL-28 melanoma 104%

C/C(=N\O)c1ccccn1
inactive: DU-145 prostate 106% | K-562 leukemia 106% | MALME-3M melanoma 108% | MDA-MB-231 breast 101% | RXF 393 renal 108% | SF-268 CNS 96.8% | SF-295 CNS 102% | SF-539 CNS 103% | UACC-257 melanoma 86.3% | M14 melanoma 105% | HCT-15 colon 102% | HT29 colon 97.3% | SNB-75 CNS 96.9% | SNB-19 CNS 95.2% | U251 CNS 88.8% | PC-3 prostate 94.3% | SK-MEL-5 melanoma 105% | LOX IMVI melanoma 99.1% | SK-MEL-28 melanoma 110%

CCCc1cccc(CCC)c1NC(=O)Nc1cc(Cl)cc(Cl)c1
inactive: DU-145 prostate 107% | K-562 leukemia 100% | MALME-3M melanoma 87.5% | MDA-MB-231 breast 90.2% | RXF 393 renal 116% | SF-268 CNS 94.9% | SF-295 CNS 109% | SF-539 CNS 92.4% | UACC-257 melanoma 86% | M14 melanoma 101% | HCT-15 colon 113% | HT29 colon 107% | SNB-75 CNS 108% | SNB-19 CNS 99.5% | U251 CNS 101% | PC-3 prostate 101% | SK-MEL-5 melanoma 94.3% | UACC-62 melanoma 90% | SK-MEL-28 melanoma 103%

Cc1ccc(/C=N/NC(N)=S)s1
inactive: DU-145 prostate 110% | K-562 leukemia 103% | MALME-3M melanoma 108% | MDA-MB-231 breast 104% | RXF 393 renal 99.3% | SF-268 CNS 98.7% | SF-295 CNS 105% | SF-539 CNS 97.6% | UACC-257 melanoma 109% | M14 melanoma 102% | HCT-15 colon 109% | HT29 colon 110% | SNB-75 CNS 91.2% | SNB-19 CNS 103% | U251 CNS 102% | PC-3 prostate 92.2% | UACC-62 melanoma 102% | LOX IMVI melanoma 101% | SK-MEL-28 melanoma 113%

C=C(C)COc1ccc(C(C)(C)C)cc1
inactive: DU-145 prostate 107% | K-562 leukemia 106% | MALME-3M melanoma 116% | MDA-MB-231 breast 102% | RXF 393 renal 99.5% | SF-268 CNS 99.8% | SF-295 CNS 101% | SF-539 CNS 102% | UACC-257 melanoma 82.6% | M14 melanoma 102% | HCT-15 colon 108% | HT29 colon 99.2% | SNB-75 CNS 94% | SNB-19 CNS 103% | U251 CNS 88.5% | PC-3 prostate 96.9% | SK-MEL-5 melanoma 104% | LOX IMVI melanoma 101% | SK-MEL-28 melanoma 108%

CS(=O)CC(=N\O)/C(CS(C)=O)=N\O (centres undefined)
inactive: DU-145 prostate 102% | K-562 leukemia 106% | MALME-3M melanoma 97.5% | MDA-MB-231 breast 101% | RXF 393 renal 114% | SF-268 CNS 98.5% | SF-295 CNS 101% | SF-539 CNS 101% | UACC-257 melanoma 96.3% | M14 melanoma 96.3% | HCT-15 colon 99% | HT29 colon 99.9% | SNB-75 CNS 96.5% | SNB-19 CNS 101% | U251 CNS 96.5% | PC-3 prostate 104% | SK-MEL-5 melanoma 103% | UACC-62 melanoma 93.8% | SK-MEL-28 melanoma 107%

O=C(NCc1ccccc1)c1cccc([N+](=O)[O-])c1
inactive: DU-145 prostate 104% | K-562 leukemia 102% | MALME-3M melanoma 90.5% | MDA-MB-231 breast 91.1% | RXF 393 renal 104% | SF-268 CNS 92.6% | SF-295 CNS 104% | SF-539 CNS 102% | UACC-257 melanoma 88% | M14 melanoma 107% | HCT-15 colon 104% | HT29 colon 97.8% | SNB-75 CNS 101% | SNB-19 CNS 95.1% | U251 CNS 89.1% | PC-3 prostate 88.9% | SK-MEL-5 melanoma 103% | LOX IMVI melanoma 105% | SK-MEL-28 melanoma 114%

C=CCc1cc(OC)c(OC)c(OC)c1
inactive: DU-145 prostate 102% | K-562 leukemia 105% | MALME-3M melanoma 109% | MDA-MB-231 breast 99% | RXF 393 renal 103% | SF-268 CNS 95.3% | SF-295 CNS 113% | SF-539 CNS 114% | UACC-257 melanoma 99.1% | M14 melanoma 103% | HCT-15 colon 99.1% | HT29 colon 98% | SNB-75 CNS 101% | SNB-19 CNS 103% | U251 CNS 102% | PC-3 prostate 100% | UACC-62 melanoma 97.4% | LOX IMVI melanoma 102% | SK-MEL-28 melanoma 115%

CC(C)C1CCC(C)C(O)C1 (centres undefined)
inactive: DU-145 prostate 106% | K-562 leukemia 103% | MALME-3M melanoma 109% | MDA-MB-231 breast 93.9% | RXF 393 renal 108% | SF-268 CNS 100% | SF-295 CNS 100% | SF-539 CNS 100% | UACC-257 melanoma 85.6% | M14 melanoma 101% | HCT-15 colon 107% | HT29 colon 105% | SNB-75 CNS 91.1% | SNB-19 CNS 99.6% | U251 CNS 89% | PC-3 prostate 89% | SK-MEL-5 melanoma 105% | LOX IMVI melanoma 99.6% | SK-MEL-28 melanoma 110%

Cc1onc(-c2c(F)cccc2Cl)c1-c1ncc(-c2ccc(Br)cc2)o1
inactive: DU-145 prostate 50% | K-562 leukemia 24% | MALME-3M melanoma 45.2% | MDA-MB-231 breast 52.3% | RXF 393 renal 58.7% | SF-268 CNS 43.1% | SF-295 CNS 36.4% | SF-539 CNS 39.6% | UACC-257 melanoma 23.7% | M14 melanoma 54.3% | HCT-15 colon 17.7% | HT29 colon 24.9% | SNB-75 CNS 65.8% | SNB-19 CNS 42.9% | U251 CNS 39.6% | PC-3 prostate 41% | SK-MEL-5 melanoma 10.8% | UACC-62 melanoma 34% | SK-MEL-28 melanoma 50.3%
